Measurements as given in publication PMC7862700, “An all-to-all approach to the identification of sequence-specific readers for epigenetic DNA modifications on cytosine”.

Tests used:
Assay in all cases: DAPPL (digital affinity profiling via proximity ligation, sequencing); 10 mM Tris-HCl pH 7.5, 50 mM NaCl, 1 mM DTT, 4% glycerol, room temperature, 30 min; GST-TFs on glutathione beads, 16-mer random dsDNA library, 0.1% formaldehyde crosslink after washing; high values mean tight binding
FLI1 = target: T1, FLI1 (Homo sapiens, UniProt Q01543 1-452); conditions: protein: recombinant; tags: N-terminal GST; dsDNA, one strand shown
T1 sequence: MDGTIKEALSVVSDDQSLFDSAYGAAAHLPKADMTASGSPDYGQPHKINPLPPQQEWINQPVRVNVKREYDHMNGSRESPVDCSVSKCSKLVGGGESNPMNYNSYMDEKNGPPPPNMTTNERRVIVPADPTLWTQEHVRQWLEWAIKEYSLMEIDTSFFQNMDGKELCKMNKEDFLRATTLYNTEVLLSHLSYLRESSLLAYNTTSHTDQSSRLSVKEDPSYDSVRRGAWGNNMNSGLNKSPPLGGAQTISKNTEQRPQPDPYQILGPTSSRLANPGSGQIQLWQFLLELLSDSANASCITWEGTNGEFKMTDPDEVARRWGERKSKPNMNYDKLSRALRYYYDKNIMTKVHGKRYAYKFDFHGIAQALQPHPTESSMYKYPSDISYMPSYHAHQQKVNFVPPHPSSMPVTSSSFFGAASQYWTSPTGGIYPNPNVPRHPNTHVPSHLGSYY
In short: (§1)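 A tag-only sample was pooled with DNA-barcoded human transcription factors that had been expressed in yeast as GST fusions and captured on glutathione beads. The pools were incubated for 30 min at room temperature with 200 nmole of a random double-stranded 16-mer DNA library in Tris/NaCl/DTT/glycerol buffer, then washed, crosslinked with 0.1% formaldehyde, proximity-ligated (BsaI/T4 ligase, 1 h, 37 °C), PCR-amplified and sequenced on an Illumina NextSeq500. Binding signal is each hexamer's read frequency for a factor divided by its frequency for the tag-only sample.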

ELK1 = target: T2, ELK1 (Homo sapiens, UniProt P19419 1-428); conditions: protein: recombinant; tags: N-terminal GST; dsDNA, one strand shown
T2 sequence: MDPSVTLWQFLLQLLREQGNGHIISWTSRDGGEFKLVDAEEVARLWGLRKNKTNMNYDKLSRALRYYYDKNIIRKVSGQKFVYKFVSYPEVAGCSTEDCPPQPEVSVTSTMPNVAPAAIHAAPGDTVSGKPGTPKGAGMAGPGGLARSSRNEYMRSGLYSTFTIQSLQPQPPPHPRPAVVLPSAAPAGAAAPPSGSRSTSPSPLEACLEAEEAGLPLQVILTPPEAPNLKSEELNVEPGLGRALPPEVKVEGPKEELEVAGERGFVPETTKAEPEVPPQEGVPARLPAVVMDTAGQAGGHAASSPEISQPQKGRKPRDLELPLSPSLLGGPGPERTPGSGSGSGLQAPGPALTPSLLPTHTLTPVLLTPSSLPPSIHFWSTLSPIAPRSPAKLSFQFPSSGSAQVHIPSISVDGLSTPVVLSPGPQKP
In short: as §1

GABPA = target: T3, GABPA (Homo sapiens, UniProt Q06546 1-454); conditions: protein: recombinant; tags: N-terminal GST; dsDNA, one strand shown
T3 sequence: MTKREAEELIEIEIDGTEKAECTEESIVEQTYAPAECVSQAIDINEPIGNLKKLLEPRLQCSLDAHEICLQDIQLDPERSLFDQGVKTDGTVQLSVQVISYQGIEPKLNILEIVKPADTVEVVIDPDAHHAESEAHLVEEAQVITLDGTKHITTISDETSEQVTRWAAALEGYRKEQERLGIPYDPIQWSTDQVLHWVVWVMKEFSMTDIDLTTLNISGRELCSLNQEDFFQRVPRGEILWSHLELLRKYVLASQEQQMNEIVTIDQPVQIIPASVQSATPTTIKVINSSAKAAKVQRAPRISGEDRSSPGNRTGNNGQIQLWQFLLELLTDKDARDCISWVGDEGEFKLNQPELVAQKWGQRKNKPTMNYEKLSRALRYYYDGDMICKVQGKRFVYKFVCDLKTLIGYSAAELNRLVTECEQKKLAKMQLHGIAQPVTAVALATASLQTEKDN
In short: as §1

ERG = target: T4, ERG (Homo sapiens, UniProt P11308 1-479); conditions: protein: recombinant; tags: N-terminal GST; dsDNA, one strand shown
T4 sequence: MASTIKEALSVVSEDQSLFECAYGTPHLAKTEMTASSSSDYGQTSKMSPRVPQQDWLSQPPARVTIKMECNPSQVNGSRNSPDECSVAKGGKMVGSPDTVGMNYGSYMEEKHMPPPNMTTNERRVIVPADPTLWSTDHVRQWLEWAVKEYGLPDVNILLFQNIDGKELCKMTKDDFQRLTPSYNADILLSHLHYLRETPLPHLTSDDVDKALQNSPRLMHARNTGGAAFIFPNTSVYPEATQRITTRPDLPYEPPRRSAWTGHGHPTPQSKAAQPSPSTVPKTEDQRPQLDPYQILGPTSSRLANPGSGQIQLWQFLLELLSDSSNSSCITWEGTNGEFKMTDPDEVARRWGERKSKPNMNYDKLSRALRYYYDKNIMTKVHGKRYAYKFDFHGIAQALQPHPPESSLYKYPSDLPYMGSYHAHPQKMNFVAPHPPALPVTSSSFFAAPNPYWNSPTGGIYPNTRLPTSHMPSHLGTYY
In short: as §1

ELF1 = ELF1 (Homo sapiens, UniProt P32519 1-619); conditions: protein: recombinant; tags: N-terminal GST; dsDNA, one strand shown
ELF1, sequence (P32519 whole entry): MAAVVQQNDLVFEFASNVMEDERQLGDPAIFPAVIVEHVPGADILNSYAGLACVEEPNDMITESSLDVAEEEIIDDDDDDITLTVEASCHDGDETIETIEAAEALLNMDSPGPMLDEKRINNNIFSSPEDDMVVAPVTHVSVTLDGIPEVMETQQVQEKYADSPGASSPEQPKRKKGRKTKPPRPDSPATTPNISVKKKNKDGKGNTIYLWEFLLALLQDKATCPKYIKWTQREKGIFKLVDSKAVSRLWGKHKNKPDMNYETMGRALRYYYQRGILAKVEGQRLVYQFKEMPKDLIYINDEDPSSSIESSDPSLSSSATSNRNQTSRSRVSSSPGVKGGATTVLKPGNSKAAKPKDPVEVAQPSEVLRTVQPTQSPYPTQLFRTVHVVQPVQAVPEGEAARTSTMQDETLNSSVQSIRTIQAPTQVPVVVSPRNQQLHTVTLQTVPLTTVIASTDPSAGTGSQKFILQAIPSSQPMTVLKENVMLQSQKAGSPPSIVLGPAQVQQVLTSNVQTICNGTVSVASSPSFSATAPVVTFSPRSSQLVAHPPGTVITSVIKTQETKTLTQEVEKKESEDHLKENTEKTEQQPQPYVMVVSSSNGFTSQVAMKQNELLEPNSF
In short: as §1

EHF = target: T5, EHF (Homo sapiens, UniProt Q9NZC4 1-300); conditions: protein: recombinant; tags: N-terminal GST; dsDNA, one strand shown
T5 sequence: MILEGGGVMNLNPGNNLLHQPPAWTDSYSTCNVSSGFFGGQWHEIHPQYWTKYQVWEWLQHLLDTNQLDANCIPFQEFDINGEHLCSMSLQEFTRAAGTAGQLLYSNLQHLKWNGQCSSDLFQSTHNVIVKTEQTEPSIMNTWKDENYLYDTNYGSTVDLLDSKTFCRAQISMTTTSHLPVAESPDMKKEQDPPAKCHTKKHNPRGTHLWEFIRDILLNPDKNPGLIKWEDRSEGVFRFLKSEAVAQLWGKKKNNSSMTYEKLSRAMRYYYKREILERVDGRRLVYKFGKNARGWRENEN
In short: as §1

SPI1 = SPI1 (Homo sapiens, UniProt P17947 1-270); conditions: protein: recombinant; tags: N-terminal GST; dsDNA, one strand shown
In short: as §1

SPIB = SPIB (Homo sapiens, UniProt Q01892 1-262); conditions: protein: recombinant; tags: N-terminal GST; dsDNA, one strand shown
SPIB, sequence (Q01892 whole entry): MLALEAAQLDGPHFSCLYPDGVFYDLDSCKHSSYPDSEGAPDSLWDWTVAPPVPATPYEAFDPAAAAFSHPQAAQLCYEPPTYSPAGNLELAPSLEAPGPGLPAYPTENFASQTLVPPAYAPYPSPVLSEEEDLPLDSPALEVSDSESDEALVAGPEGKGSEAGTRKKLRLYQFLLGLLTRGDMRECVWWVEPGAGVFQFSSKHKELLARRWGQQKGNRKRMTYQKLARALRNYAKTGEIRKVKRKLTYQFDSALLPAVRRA
In short: as §1

ELK3 = target: T6, ELK3 (Homo sapiens, UniProt P41970 1-407); conditions: protein: recombinant; tags: N-terminal GST; dsDNA, one strand shown
T6 sequence: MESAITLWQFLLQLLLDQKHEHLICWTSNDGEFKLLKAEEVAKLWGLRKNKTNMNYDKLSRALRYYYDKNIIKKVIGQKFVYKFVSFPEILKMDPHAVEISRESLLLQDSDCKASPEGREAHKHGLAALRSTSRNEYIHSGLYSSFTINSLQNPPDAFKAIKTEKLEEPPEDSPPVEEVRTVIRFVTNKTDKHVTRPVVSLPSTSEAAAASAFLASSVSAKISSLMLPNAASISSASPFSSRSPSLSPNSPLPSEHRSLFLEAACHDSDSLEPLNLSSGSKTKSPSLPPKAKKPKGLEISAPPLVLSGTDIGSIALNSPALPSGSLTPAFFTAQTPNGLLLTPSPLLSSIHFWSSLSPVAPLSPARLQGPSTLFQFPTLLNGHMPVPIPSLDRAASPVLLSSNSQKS
In short: as §1

FEV = target: T7, FEV (Homo sapiens, UniProt Q99581 1-238); conditions: protein: recombinant; tags: N-terminal GST; dsDNA, one strand shown
T7 sequence: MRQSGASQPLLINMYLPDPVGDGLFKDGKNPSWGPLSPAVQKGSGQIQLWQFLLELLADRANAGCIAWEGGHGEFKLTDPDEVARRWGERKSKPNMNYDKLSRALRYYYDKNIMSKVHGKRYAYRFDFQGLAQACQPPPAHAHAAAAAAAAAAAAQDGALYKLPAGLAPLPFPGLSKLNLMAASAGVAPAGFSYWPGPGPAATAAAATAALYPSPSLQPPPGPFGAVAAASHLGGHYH
In short: as §1

ETV5 = ETV5 (Homo sapiens, UniProt P41161 1-510); conditions: protein: recombinant; tags: N-terminal GST; dsDNA, one strand shown
ETV5, sequence (P41161 whole entry): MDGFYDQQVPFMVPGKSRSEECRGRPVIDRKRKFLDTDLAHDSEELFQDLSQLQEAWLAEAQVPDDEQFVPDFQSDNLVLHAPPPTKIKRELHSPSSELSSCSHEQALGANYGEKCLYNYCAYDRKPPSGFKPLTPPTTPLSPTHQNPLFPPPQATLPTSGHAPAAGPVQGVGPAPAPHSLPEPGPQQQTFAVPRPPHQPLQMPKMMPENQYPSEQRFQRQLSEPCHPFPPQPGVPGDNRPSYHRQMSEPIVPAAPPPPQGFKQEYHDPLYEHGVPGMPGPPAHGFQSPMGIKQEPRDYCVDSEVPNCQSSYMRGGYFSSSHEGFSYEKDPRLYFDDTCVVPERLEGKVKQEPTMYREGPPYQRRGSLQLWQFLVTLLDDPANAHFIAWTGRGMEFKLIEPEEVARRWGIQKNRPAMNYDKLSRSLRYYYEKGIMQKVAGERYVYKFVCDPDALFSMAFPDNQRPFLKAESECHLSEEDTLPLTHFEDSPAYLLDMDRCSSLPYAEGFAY
In short: as §1

HSF1 = HSF1 (Homo sapiens, UniProt Q00613 1-529); conditions: protein: recombinant; tags: N-terminal GST; chain copies: 3; dsDNA, one strand shown
HSF1, sequence (Q00613 whole entry): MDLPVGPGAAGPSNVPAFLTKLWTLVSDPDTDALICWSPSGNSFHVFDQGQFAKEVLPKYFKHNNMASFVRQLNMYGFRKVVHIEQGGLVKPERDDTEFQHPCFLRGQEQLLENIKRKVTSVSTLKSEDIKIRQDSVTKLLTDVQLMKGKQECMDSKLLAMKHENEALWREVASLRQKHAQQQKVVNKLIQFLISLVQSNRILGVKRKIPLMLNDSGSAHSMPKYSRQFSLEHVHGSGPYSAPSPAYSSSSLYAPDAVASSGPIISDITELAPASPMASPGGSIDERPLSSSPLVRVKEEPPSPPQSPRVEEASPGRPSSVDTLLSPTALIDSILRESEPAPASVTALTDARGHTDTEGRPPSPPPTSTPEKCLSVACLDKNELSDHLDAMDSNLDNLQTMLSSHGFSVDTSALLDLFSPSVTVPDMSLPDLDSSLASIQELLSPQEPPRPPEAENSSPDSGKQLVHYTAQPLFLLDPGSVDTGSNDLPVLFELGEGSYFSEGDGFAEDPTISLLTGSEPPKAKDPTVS
In short: as §1

SPIC = target: T8, SPIC (Homo sapiens, UniProt Q8N5J4 1-248); conditions: protein: recombinant; tags: N-terminal GST; dsDNA, one strand shown
T8 sequence: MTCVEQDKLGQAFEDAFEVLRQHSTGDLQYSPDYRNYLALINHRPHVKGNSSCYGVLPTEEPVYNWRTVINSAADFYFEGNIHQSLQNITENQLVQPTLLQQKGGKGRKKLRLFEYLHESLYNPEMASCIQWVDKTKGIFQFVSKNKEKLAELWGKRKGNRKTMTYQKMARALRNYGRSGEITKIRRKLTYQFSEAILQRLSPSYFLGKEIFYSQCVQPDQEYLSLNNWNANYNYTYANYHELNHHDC
In short: as §1

ELF4 = ELF4 (Homo sapiens, UniProt Q99607 1-663); conditions: protein: recombinant; tags: N-terminal GST; dsDNA, one strand shown
ELF4, sequence (Q99607 whole entry): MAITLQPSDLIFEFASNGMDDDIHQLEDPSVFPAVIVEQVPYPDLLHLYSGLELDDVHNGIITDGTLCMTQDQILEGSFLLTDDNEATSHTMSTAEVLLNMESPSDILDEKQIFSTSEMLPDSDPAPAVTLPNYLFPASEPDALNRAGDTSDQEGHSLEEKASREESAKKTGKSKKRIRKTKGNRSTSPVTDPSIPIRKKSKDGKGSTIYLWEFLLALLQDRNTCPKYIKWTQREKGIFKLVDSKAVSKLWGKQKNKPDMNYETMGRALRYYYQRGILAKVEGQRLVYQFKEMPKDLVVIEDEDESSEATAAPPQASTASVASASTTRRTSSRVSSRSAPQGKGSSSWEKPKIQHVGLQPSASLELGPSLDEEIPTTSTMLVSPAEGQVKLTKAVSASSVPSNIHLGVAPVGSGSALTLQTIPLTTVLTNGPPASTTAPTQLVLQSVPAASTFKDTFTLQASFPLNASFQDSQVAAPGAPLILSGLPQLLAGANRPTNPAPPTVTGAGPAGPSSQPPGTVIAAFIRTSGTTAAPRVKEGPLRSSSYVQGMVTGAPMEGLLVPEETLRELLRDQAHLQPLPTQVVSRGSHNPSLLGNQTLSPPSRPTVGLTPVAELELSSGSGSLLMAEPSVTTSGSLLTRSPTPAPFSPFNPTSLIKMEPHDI
In short: as §1

ELK4 = target: T9, ELK4 (Homo sapiens, UniProt P28324-2 1-405); conditions: protein: recombinant; tags: N-terminal GST; dsDNA, one strand shown
T9 sequence: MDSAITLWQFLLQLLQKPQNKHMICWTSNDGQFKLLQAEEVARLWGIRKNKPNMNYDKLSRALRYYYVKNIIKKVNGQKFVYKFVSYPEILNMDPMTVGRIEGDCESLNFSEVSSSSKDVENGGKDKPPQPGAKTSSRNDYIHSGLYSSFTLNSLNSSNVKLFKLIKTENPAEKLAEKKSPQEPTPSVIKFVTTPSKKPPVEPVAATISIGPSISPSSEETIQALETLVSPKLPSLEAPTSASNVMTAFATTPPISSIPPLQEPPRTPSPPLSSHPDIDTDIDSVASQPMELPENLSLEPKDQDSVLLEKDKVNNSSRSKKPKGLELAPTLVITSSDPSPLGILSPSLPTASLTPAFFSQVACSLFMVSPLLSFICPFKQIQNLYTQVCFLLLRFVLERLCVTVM
In short: as §1

ETV2 = target: T10, ETV2 (Homo sapiens, UniProt O00321 1-342); conditions: protein: recombinant; tags: N-terminal GST; dsDNA, one strand shown
T10 sequence: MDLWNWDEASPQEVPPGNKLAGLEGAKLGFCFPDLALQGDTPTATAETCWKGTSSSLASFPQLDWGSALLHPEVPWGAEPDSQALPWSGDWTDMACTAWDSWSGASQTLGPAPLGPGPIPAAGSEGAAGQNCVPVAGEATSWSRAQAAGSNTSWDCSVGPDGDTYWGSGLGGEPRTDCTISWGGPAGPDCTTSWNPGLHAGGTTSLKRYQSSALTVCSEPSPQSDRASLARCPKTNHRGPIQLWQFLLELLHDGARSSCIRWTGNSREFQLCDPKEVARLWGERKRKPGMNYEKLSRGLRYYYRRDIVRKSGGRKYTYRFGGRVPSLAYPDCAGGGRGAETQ
In short: as §1

CRX = CRX (Homo sapiens, UniProt O43186 1-299); conditions: protein: recombinant; tags: N-terminal GST; dsDNA, one strand shown
CRX, sequence (O43186 whole entry): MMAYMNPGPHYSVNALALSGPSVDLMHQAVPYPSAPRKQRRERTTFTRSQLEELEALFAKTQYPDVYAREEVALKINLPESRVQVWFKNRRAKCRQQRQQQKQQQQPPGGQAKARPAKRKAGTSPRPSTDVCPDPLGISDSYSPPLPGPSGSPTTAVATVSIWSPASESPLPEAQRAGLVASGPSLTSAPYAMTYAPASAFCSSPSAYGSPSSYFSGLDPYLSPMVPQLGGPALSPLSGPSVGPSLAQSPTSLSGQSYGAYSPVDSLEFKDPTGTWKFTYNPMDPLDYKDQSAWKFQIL
In short: as §1

ETV1 = ETV1 (Homo sapiens, UniProt P50549 1-477); conditions: protein: recombinant; tags: N-terminal GST; dsDNA, one strand shown
ETV1, sequence (P50549 whole entry): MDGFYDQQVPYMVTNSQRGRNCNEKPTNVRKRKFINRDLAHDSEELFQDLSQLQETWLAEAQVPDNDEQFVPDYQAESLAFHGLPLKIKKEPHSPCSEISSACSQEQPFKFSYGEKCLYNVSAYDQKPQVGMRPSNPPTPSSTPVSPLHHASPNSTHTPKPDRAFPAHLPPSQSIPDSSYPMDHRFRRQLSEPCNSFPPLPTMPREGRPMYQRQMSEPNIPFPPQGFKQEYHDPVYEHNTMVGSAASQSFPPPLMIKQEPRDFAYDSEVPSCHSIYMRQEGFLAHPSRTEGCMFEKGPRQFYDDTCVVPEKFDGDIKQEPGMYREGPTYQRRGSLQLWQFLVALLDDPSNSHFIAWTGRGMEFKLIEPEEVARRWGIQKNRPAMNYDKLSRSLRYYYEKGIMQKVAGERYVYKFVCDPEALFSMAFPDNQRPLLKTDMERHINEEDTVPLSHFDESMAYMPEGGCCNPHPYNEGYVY
In short: as §1

Sequence | binding signal (FLI1) | binding signal (ELK1) | binding signal (GABPA) | binding signal (ERG) | binding signal (ELF1) | binding signal (EHF) | binding signal (SPI1) | binding signal (SPIB) | binding signal (ELK3) | binding signal (FEV) | binding signal (ETV5) | binding signal (HSF1) | binding signal (SPIC) | binding signal (ELF4) | binding signal (ELK4) | binding signal (ETV2) | binding signal (CRX) | binding signal (ETV1)
CTCCAT | 1.34 fold enrichment (6-mer frequency, TF over GST control) | 1.38 fold enrichment (6-mer frequency, TF over GST control) | 1.31 fold enrichment (6-mer frequency, TF over GST control) | 1.34 fold enrichment (6-mer frequency, TF over GST control) | 1.34 fold enrichment (6-mer frequency, TF over GST control) | 1.37 fold enrichment (6-mer frequency, TF over GST control) | 1.32 fold enrichment (6-mer frequency, TF over GST control) | 1.25 fold enrichment (6-mer frequency, TF over GST control) | 1.36 fold enrichment (6-mer frequency, TF over GST control) | 1.36 fold enrichment (6-mer frequency, TF over GST control) | 1.43 fold enrichment (6-mer frequency, TF over GST control) | 1.21 fold enrichment (6-mer frequency, TF over GST control) | 1.12 fold enrichment (6-mer frequency, TF over GST control) | 1.28 fold enrichment (6-mer frequency, TF over GST control) | 1.4 fold enrichment (6-mer frequency, TF over GST control) | 1.46 fold enrichment (6-mer frequency, TF over GST control) | 1.19 fold enrichment (6-mer frequency, TF over GST control) | 1.3 fold enrichment (6-mer frequency, TF over GST control)
GATGAA | 1.23 fold enrichment (6-mer frequency, TF over GST control) | 1.26 fold enrichment (6-mer frequency, TF over GST control) | 1.2 fold enrichment (6-mer frequency, TF over GST control) | 1.17 fold enrichment (6-mer frequency, TF over GST control) | 1.18 fold enrichment (6-mer frequency, TF over GST control) | 1.15 fold enrichment (6-mer frequency, TF over GST control) | 1.1 fold enrichment (6-mer frequency, TF over GST control) | 1.24 fold enrichment (6-mer frequency, TF over GST control) | 1.11 fold enrichment (6-mer frequency, TF over GST control) | 1.13 fold enrichment (6-mer frequency, TF over GST control) | 1.13 fold enrichment (6-mer frequency, TF over GST control) | 1.21 fold enrichment (6-mer frequency, TF over GST control) | 1.11 fold enrichment (6-mer frequency, TF over GST control) | 1.2 fold enrichment (6-mer frequency, TF over GST control) | 1.21 fold enrichment (6-mer frequency, TF over GST control) | 1.13 fold enrichment (6-mer frequency, TF over GST control) | 1.22 fold enrichment (6-mer frequency, TF over GST control) | 1.27 fold enrichment (6-mer frequency, TF over GST control)
